In publication PMC9838217, “Structure of SALL4 zinc finger domain reveals link between AT-rich DNA binding and Okihiro syndrome”:
Numbering of substitutions follows the chain as printed.

Legend:
Assay in all cases: HT-SELEX; high values mean tight binding
Details in all cases: protein: recombinant; vector His6-GST; dsDNA, one strand shown
SALL4 ZFC4 WT (HT-SELEX) = biological target: T1, SALL4 ZFC4 WT (HT-SELEX) (Mus musculus, UniProt Q8BX22 870-940)
T1 sequence: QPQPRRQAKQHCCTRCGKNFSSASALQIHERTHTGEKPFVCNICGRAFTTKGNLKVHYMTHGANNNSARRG
Method in brief: (§1)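 A 100 µl reaction of 10 mM Tris–HCl pH 7.5, 50 mM NaCl, poly(dI-dC) and DTT held purified recombinant mouse SALL4 zinc finger cluster 4 (residues 870–940, 1 µg) and library DNA (1.5 µg first cycle, 200 ng later) for 10 min at room temperature. Complexes captured on Ni2+ beads were washed, PCR-amplified and reselected for up to 6 cycles, in triplicate, then MiSeq-sequenced and scanned for 6-mers. Binding signal is the read fraction of each canonical k-mer expressed as fold change over the initial random library.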

[1] = biological target: T2, SALL4 ZFC4 R900W (HT-SELEX) (Mus musculus, UniProt Q8BX22 870-940, R900W)
T2 sequence: T1 sequence with R31W
Method in brief: as §1

[2] = biological target: T3, SALL4 ZFC4 G921D (HT-SELEX) (Mus musculus, UniProt Q8BX22 870-940, G921D)
T3 sequence: T1 sequence with G52D
Method in brief: as §1

CTCACA gave a binding signal (SALL4 ZFC4 WT (HT-SELEX)) of 0.786 ± 0.0522 fold-change vs cycle 0, a binding signal [1] of 0.895 ± 0.0341 fold-change vs cycle 0 and a binding signal [2] of 0.9459 ± 0.00888 fold-change vs cycle 0.

Work on ACAACG yielded a binding signal (SALL4 ZFC4 WT (HT-SELEX)) of 0.592 ± 0.0372 fold-change vs cycle 0, a binding signal [1] of 0.676 ± 0.029 fold-change vs cycle 0 and a binding signal [2] of 0.769 ± 0.0401 fold-change vs cycle 0.

With AGTGAT the binding signal (SALL4 ZFC4 WT (HT-SELEX)) was 1.45 ± 0.0292 fold-change vs cycle 0, the binding signal [1] was 1.59 ± 0.0395 fold-change vs cycle 0 and the binding signal [2] was 1.53 ± 0.097 fold-change vs cycle 0.

In the case of ATAAAG, the binding signal (SALL4 ZFC4 WT (HT-SELEX)) is reported as 2.23 ± 0.104 fold-change vs cycle 0, the binding signal [1] is reported as 2.12 ± 0.11 fold-change vs cycle 0 and the binding signal [2] is reported as 1.79 ± 0.17 fold-change vs cycle 0.

Sequence GTACTA has a binding signal (SALL4 ZFC4 WT (HT-SELEX)) of 1.24 ± 0.0382 fold-change vs cycle 0, a binding signal [1] of 1.37 ± 0.098 fold-change vs cycle 0 and a binding signal [2] of 1.29 ± 0.0902 fold-change vs cycle 0.

CTTCAA gave a binding signal (SALL4 ZFC4 WT (HT-SELEX)) of 1.25 ± 0.0505 fold-change vs cycle 0, a binding signal [1] of 1.41 ± 0.0826 fold-change vs cycle 0 and a binding signal [2] of 1.33 ± 0.122 fold-change vs cycle 0.
